Assay [1] is described as follows: MultiTox-Fluor Cytotoxicity Assay - LYMP1-001 - Live Cells (AID 947).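 Note: 0% = DMSO only and full inhibition = tetraoctylammonium bromide control.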
Assay [2] is described as follows: MultiTox-Fluor Cytotoxicity Assay - LYMP1-002 - Dead Cells (AID 960).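 Note: 0% = DMSO and 100% = tetraoctylammonium bromide; nearly all actives have a fitted effect of over 60% in size.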 The essentials: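 Human lymphoblastoid cells (LYMP1-002), 2500/well in complete medium, were exposed to compounds for 16 hr at 37 C. Dead-cell protease activity was read as bis-AAF-R110 fluorescence (Ex/Em 485/520), normalized to DMSO and 15 uM tetraoctylammonium bromide; AC50 from Hill fits.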

Assay [3] can be described thus: Cell Viability - LYMP2-004 (AID 966).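 Note: plate controls were DMSO only for no effect and tetraoctylammonium bromide control for full effect; nearly all actives have a fitted effect of over 65% in size.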 The method in brief: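 Human lymphoblastoid cells (2500/well) in complete medium were treated with compounds for 24 hr at 37 C, then intracellular ATP was measured by CellTiter-Glo luminescence. AC50 values came from Hill-equation fits of concentration-response data.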
A short description of assay [4]: Cell Viability - LYMP1-002 - Assay at 24 hr (AID 993). Note: % is set by controls: 0 for no effect and ±100 for the full control effect. The essentials:
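Human lymphoblastoid LYMP1-002 cells, 2500/well in complete medium, were treated with compounds for 24 h at 37 C; intracellular ATP was read by CellTiter-Glo luminescence. AC50 values came from Hill-equation fits of qHTS concentration-response data.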

Assay [5] concerns the target Peroxisome proliferator-activated receptor gamma (Homo sapiens) (UniProt P37231). Description: qHTS assay for small molecule agonists of peroxisome proliferator-activated receptor gamma signaling (AID 588536; active = well fitted curve in the direction sought with a large enough effect in the signal ratio, with a control signal flat, not every such curve was filed as active; the % refers to the signal ratio;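 note: 0% = DMSO basal wells and 100% = rosiglitazone at 2 µM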). The essentials: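 Test agents, titrated, stimulated HEK293 UAS-bla cells overnight (16 h, 37 C). Substrate CCF4 was then added for two hours at room temperature before fluorescence reading.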
(qHTS replaces the single test concentration by a dilution series.)

Assay [6] is described as follows: qHTS assay for small molecule agonists of retinoid X receptor alpha signaling (AID 588544; calls by dose curve;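 for activation: 0% = DMSO basal wells and 100% = reference agonist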). The note with it: HEK293T RXRa-UAS-bla, beta-lactamase reporter, 18 h; 530 nm emission.
Assay [7] concerns the target Retinoic acid receptor RXR-alpha (Homo sapiens) (UniProt P19793). The description is as above.
In assay [8] the target is Thyroid hormone receptor beta (Homo sapiens) (UniProt P10828). Description: qHTS assay for small molecule agonists of thyroid hormone receptor beta signaling (AID 588545; calls by dose curve;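 note: 0% = DMSO only and 100% = 10 nM T3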). The method in brief: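 Efficacy and EC50 values derive from Hill fits of qHTS titration data, normalized to 10 nM T3 and DMSO-only wells. HEK 293 reporter cells were stimulated for 18 hrs at 37 C, with beta-lactamase activity measured by CCF4 fluorescence.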
Thyroid hormone receptor beta (Homo sapiens), sequence (P10828 whole entry, looked up): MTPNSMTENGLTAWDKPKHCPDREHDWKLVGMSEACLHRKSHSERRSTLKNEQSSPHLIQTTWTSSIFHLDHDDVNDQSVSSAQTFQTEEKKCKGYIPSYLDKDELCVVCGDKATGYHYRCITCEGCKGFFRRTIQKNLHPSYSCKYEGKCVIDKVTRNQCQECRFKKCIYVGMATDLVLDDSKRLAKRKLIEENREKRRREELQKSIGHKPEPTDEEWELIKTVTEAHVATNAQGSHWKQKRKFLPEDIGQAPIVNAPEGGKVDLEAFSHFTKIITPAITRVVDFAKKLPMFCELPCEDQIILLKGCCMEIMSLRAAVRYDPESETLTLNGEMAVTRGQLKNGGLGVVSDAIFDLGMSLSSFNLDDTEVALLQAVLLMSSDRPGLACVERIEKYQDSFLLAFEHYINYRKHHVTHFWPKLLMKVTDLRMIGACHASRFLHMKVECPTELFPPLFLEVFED

Assay [9] shares this target. Kind of assay: qHTS assay for small molecule antagonists of thyroid hormone receptor beta signaling (AID 588547; active = well fitted inhibition curve with a large enough effect in the signal ratio, with a control signal flat, not every such curve was filed as active; the % refers to the signal ratio;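 note: cells stimulated with 0.4 nM T3 agonist during compound exposure; series mostly up to about 77 µM; % is set by controls: 0 for no effect and ±100 for the full control effect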). Conditions: TR-UAS-bla HEK293, beta-lactamase ratio, antagonist mode, 18 h. The essentials:
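TR-UAS-bla GripTite HEK293 cells in 2% charcoal/dextran FBS medium; compounds 0.59 nM to 92 uM with T3 at 0.4nM final, 18 h at 37 C. Beta-lactamase read by CCF4 fluorescence (460/530 nm); Hill fits gave IC50 and efficacy.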

For assay [10], the target named is Voltage-gated inwardly rectifying potassium channel KCNH2 (Homo sapiens) (UniProt Q12809). Description: qHTS Assay for Small Molecule Inhibitors of the Human hERG Channel Activity (AID 588834).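 Note: top concentration of the series differs between compounds; % is set by controls: 0 for no effect and ±100 for the full control effect; lower thallium flux fluorescence means stronger hERG block; nearly all actives have a fitted effect of over 50% in size.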 The essentials: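 Blockade is seen as reduced FluxOR thallium-flux fluorescence in U2OS cells expressing hERG from a BacMam construct, in Opti-MEM with 2% FCS. Concentration-response data fitted to the Hill equation for AC50.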
Voltage-gated inwardly rectifying potassium channel KCNH2 (Homo sapiens), sequence (Q12809 whole entry, looked up): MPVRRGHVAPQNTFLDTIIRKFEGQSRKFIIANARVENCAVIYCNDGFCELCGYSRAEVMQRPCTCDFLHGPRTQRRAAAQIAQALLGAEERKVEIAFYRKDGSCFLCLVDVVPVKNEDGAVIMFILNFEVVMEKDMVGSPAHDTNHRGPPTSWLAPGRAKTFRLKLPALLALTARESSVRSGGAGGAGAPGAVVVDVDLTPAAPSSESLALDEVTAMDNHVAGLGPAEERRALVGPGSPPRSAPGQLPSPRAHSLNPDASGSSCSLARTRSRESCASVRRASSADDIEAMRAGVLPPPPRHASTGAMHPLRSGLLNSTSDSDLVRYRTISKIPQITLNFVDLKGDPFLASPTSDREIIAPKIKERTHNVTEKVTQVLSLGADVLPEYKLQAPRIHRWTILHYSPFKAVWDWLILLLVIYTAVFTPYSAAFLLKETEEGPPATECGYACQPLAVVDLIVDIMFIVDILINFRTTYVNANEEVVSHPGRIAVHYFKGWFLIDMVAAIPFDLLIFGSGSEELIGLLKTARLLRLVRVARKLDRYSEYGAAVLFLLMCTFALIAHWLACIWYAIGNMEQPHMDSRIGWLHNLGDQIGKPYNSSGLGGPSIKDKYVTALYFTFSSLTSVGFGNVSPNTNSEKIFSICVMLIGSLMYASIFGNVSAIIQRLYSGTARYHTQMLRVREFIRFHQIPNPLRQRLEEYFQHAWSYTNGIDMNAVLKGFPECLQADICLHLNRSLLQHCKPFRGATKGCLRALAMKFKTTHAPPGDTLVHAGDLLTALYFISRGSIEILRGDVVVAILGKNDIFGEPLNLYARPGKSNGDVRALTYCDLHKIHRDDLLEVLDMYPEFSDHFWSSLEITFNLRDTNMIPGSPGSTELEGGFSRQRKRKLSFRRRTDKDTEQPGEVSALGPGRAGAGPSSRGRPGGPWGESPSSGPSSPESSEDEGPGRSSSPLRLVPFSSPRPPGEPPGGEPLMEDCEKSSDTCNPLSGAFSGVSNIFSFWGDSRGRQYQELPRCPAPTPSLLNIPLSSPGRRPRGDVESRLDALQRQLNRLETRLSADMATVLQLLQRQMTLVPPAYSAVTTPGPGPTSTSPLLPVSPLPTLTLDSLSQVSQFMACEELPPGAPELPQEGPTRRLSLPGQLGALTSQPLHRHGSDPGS

Assay [11] can be described thus: qHTS assay for small molecule activators of the p53 signaling pathway (AID 651743; active = well fitted activation curve with a large enough effect in the signal ratio, not every such curve was filed as active; the % refers to the signal ratio; note: series mostly up to about 92 µM; % of control where 0% means no effect). The note with it: HCT-116 p53RE-bla, beta-lactamase FRET ratio, 16 h; activation: stronger effect = higher value. The method in brief: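 HCT-116 p53RE-bla, 4,000 cells/well; 5 h settle; cpd/DMSO 16 h, 37 C; LiveBLAzer B/G 2 h RT; fluorescence intensity.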
Assay [12] in a line: qHTS assay for small molecule disruptors of the mitochondrial membrane potential - 1 hr assay (AID 651754; calls by dose curve; note: % is set by controls: 0 for no effect and ±100 for the full control effect; nearly all actives have a fitted effect of over 35% in size). The essentials:
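HepG2 cells, attached overnight at 37C, were exposed to compound or DMSO vehicle for 1 hr at 37C, 5% CO2, then stained with Mito-MPS dye for 30 min. Red aggregate versus green monomer fluorescence reports membrane potential.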

The nature of assay [13]: qHTS assay for small molecule disruptors of the mitochondrial membrane potential - 5 hr assay (AID 651755; calls by dose curve; note: % is set by controls: 0 for no effect and ±100 for the full control effect; nearly all actives have a fitted effect of over 40% in size). The method in brief: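 HepG2 cells (2,000/well), attached overnight, exposed to compound 5 hr at 37C, then Mito-MPS dye 30 min. Fluorescence read for monomers (490/535 nm) and aggregates (540/590 nm).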
Assay [14] concerns the target Tumor necrosis factor (Homo sapiens) (UniProt P01375). Kind of assay: qHTS assay to identify small molecules that stimulate Tumor Necrosis Factor-alpha (TNF-alpha) secretion (AID 651757; active = well fitted curve in the direction sought with a large enough effect in the signal ratio; the % refers to the signal ratio; note: 0% is about no effect). The essentials: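 THP-1 cells were exposed to compounds for 17 hrs at 37 C, after which secreted TNF-alpha was measured by homogeneous HTRF (TR-FRET) using cryptate- and XL665-labeled anti-TNF-alpha antibodies, read after 3 hr at room temperature.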

Assay [15] is described as follows: qHTS assay for environmental chemicals that activate the Aryl hydrocarbon Receptor (AhR) signaling pathway (AID 651777). Note: % of control where 0% means no effect; nearly all actives have a fitted effect of over 15% in size. Conditions: 1A2-DRE human hepatoma cells, luciferase, 24 h; activation: stronger effect = higher value. The essentials:
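Stable CYP1A2 promoter/DRE-luciferase human hepatoma line treated 24 hr; One-Glo luminescence, 30 min RT.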

Assay [16] in a line: qHTS assay for small molecule agonists of the antioxidant response element (ARE) signaling pathway measured by Nrf2-dependant transcriptional activity (AID 720636; active = well fitted curve in the direction sought with a large enough effect in the repeat runs; an effect the other way counts as inactive or inconclusive;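 note: HepG2 cells with an ARE-driven luciferase reporter; % of control where 0% means no effect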). The essentials:
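Reporter gene assay, HepG2 ARE-luc: 16 hr compound, 37 C, 5% CO2; read-out luciferase luminescence.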

The nature of assay [17]: qHTS assay for small molecule antagonists of the retinoid-related orphan receptor gamma (ROR-gamma) signaling pathway - cell viability counter screen (AID 720652; active = well fitted curve in the direction sought with a large enough effect in the repeat runs; an effect the other way counts as inactive or inconclusive;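 note: CHO reporter cells with doxycycline-induced ROR-gamma expression; series mostly up to about 92 µM; compound exposure lasted 16 hr before ATP read; % is set by controls: 0 for no effect and ±100 for the full control effect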). The method in brief:
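Counter screen in CHO cells carrying TET-inducible ROR-gamma and an ROR response element-luciferase reporter; cells plated 5 hr, compound pinned, doxycycline added, then 16 hr at 37 C. Viability read as intracellular ATP by CellTiter-Glo luminescence.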

Assay [18] concerns the target Nuclear receptor subfamily 1 group I member 2 (Rattus norvegicus) (UniProt Q9R1A7). Kind of assay: qHTS assay for small molecule activators of the rat pregnane X receptor (rPXR) signaling pathway (AID 651751; call rule not given here; note: 0% is about no effect). Conditions: rPXR reporter cells, luciferase (One-Glo), 24 h.
A short description of assay [19]: qHTS assay for small molecule activators of the human pregnane X receptor (PXR) signaling pathway (AID 720659; call rule not given here; note: 0% is about no effect).
Assay [20] concerns the target Cytochrome P450 3A4 (Homo sapiens) (UniProt P08684). Description: qHTS Assay for Inhibitors and Substrates of Cytochrome P450 3A4 (AID 884). Note: series mostly up to about 57 µM; % is set by controls: 0 for no effect and ±100 for the full control effect; nearly all actives have a fitted effect of over 50% in size. The method in brief: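 20 nM human CYP3A4 with 25 uM Luciferin-PPXE (at KM) in 200 mM KPO4, preincubated 10 min with compound; NADPH regeneration started a 60 min RT reaction. Luciferin detected by luminescence, normalized to 57 uM ketoconazole as full inhibition.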

Values joined by “and” are separate entries in the source; they are usually repeats but may differ in a detail not shown here. Equal values may be shown once. Results filed as inconclusive are left out. Active and inactive are the calls of the source. Unless noted, calls come from the whole dose curve; as a rule, active = well fitted curve in the direction sought with a large enough effect; inconclusive = small, poorly fitted or top-dose-only effect, or another doubt; inactive = no such curve, though single readings can be large; an effect the other way counts as inactive or inconclusive.

Tumor necrosis factor (Homo sapiens), sequence (P01375 whole entry, looked up): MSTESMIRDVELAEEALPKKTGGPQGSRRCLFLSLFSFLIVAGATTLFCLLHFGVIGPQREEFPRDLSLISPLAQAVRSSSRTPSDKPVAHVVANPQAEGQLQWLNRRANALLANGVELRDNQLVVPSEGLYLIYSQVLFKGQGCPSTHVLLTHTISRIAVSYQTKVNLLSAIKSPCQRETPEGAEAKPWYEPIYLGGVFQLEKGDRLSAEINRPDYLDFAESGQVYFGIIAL
Cytochrome P450 3A4 (Homo sapiens), sequence (P08684 whole entry, looked up): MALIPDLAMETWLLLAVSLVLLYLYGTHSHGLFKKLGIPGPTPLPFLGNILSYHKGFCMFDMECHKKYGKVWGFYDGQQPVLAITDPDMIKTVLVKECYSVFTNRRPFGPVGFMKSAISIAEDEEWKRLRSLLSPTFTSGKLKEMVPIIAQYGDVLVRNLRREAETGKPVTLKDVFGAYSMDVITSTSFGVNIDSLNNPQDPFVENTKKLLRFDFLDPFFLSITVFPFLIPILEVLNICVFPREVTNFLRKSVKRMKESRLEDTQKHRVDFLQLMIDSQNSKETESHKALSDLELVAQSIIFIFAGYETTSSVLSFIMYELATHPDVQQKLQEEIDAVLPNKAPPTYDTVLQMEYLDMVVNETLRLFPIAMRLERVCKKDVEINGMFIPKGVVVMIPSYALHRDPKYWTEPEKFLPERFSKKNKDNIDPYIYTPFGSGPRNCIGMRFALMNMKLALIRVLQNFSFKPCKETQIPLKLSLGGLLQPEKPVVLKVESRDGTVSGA
Nuclear receptor subfamily 1 group I member 2 (Rattus norvegicus), sequence (Q9R1A7 whole entry, looked up): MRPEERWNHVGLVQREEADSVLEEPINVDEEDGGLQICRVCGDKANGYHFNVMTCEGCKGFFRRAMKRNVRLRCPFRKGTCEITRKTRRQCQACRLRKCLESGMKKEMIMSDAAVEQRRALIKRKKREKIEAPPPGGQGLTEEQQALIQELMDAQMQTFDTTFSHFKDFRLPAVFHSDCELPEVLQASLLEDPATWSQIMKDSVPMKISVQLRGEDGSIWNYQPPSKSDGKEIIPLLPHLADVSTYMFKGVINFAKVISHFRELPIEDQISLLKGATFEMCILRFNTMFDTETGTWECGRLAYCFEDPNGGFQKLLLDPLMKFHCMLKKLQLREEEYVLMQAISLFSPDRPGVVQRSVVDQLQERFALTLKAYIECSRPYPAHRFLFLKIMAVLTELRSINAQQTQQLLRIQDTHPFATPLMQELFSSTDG
Retinoic acid receptor RXR-alpha (Homo sapiens), sequence (P19793 whole entry, looked up): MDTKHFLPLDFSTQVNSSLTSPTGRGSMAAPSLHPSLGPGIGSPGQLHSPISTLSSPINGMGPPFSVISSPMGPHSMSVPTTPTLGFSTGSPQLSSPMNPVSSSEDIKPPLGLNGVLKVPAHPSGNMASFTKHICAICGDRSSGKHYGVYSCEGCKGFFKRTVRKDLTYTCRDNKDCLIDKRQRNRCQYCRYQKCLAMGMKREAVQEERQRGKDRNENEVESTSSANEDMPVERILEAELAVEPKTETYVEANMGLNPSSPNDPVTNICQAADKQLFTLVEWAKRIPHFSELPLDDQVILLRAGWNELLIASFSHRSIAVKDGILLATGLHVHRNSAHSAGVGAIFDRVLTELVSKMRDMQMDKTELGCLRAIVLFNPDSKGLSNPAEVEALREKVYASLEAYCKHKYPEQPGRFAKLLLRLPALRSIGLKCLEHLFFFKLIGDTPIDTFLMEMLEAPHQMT
Peroxisome proliferator-activated receptor gamma (Homo sapiens), sequence (P37231 whole entry, looked up): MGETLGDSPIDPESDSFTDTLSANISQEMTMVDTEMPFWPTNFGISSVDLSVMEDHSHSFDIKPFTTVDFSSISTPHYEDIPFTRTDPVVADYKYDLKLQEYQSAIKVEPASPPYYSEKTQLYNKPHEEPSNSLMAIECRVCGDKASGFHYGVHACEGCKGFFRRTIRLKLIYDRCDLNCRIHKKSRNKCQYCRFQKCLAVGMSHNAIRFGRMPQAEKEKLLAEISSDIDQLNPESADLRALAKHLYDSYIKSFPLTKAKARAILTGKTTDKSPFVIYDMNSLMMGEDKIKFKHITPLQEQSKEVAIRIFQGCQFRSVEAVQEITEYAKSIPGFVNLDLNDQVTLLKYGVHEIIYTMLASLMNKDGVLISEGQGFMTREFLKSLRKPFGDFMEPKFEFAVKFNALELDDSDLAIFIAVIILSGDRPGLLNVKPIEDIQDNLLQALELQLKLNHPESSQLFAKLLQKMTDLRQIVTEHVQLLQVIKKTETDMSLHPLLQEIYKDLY

Take `Cc1ccc([N+](=O)[O-])cc1N`: the Potency entry in assay [1], in assay [2], in assay [3], in [4], in assay [10] and in assay [12] was “inactive” each time. Further, the Potency entry in assay [13], in [16] and in assay [17] was “inactive” each time. The compound was called inactive in assay [5], in assay [7], in assay [8], in assay [14] and in assay [19]. Besides, the max response in assay [6] was -6.56% and -2.61%; in assay [18], 0.691% (inactive) and 2.27% (inactive). Also, in [9], the activity change % (negative = inhibition) is 15.7% (inactive) and 9.17% (inactive). The activation in assay [11] was -1.56% (inactive) and -5% (inactive); in [15], 6.03% (inactive) and 2.09% (inactive).

Take `COC(=O)c1ccc(C=O)cc1`: the Potency result in assay [20], in assay [1], in [2], in [3], in assay [4] and in [10] was “inactive” in each case. Besides, the Potency result in assay [12], in assay [13], in [16] and in assay [17] was “inactive” in each case. Also, the call in assay [5], in [7], in assay [8], in assay [14] and in assay [19] was inactive. Besides, the max response in [6] was 2.75% and 4.18%; in [18], -0.798% (inactive) and -1.94% (inactive). In addition, the activity change % (negative = inhibition) in assay [9] was 3.66% (inactive). The activation was -0.565% (inactive) and 0.101% (inactive) in assay [11]; 1.65% (inactive) and -0.822% (inactive) in [15].

As for `Nc1ccc(Cl)cc1Cl`, the Potency entry in assay [1], in assay [2], in [3], in assay [4], in assay [10] and in [12] was “inactive” throughout. Moreover, the Potency entry in assay [13], in assay [16] and in assay [17] was “inactive” throughout. In addition, the compound was called inactive in assay [5], in [7], in [8], in assay [14] and in [19]. Moreover, the max response in [6] is -10.9%; in assay [18], 2.63% (inactive) and 1.63% (inactive). In assay [9], the activity change % (negative = inhibition) is -5.09% (inactive) and -14.9% (inactive). The activation in [11] is -2.62% (inactive) and -5.11% (inactive); in assay [15], -1.04% (inactive) and 0.693% (inactive).

On to `O=[N+]([O-])c1cccc(Cl)c1Cl`, for which the Potency entry in assay [20], in assay [1], in assay [2], in assay [3], in assay [4] and in assay [12] was “inactive” in each case. In addition, the Potency result in assay [13], in [16] and in assay [17] was “inactive” each time. Moreover, the compound was called inactive in [5], in [7], in [14] and in [19]. The max response is 6.35% and -11.4% in assay [6]; -1.89% (inactive) and -3.78% (inactive) in assay [18]. The activation in assay [15] was 0.0517% (inactive) and -0.399% (inactive).

For `CC(=O)OC/C=C(\C)CCC=C(C)C`, the Potency entry in [20], in [1], in [2], in assay [3], in assay [4] and in assay [10] was “inactive” throughout. Further, the Potency result in assay [12], in assay [13], in [16] and in assay [17] was “inactive” each time. In addition, the call in [5], in assay [7], in assay [8], in assay [14] and in assay [19] was inactive. In addition, the max response in assay [6] was 4.32% and -5.25%; in assay [18], 1.82% (inactive) and -1.93% (inactive). In addition, in assay [9], the activity change % (negative = inhibition) is 10.6% (inactive). The activation was -0.898% (inactive) and 4.78% (inactive) in assay [11]; 0.424% (inactive) and -0.161% (inactive) in assay [15].

In the case of `Clc1cc(Cl)c(Cl)c(Cl)c1Cl`, the Potency result in assay [1], in [2], in assay [3], in assay [4], in assay [10] and in assay [12] was “inactive” in each case. Besides, the Potency entry in assay [13], in assay [16] and in assay [17] was “inactive” throughout. The max response in assay [6] was -1.44% and -10.6%; in assay [18] it was 0.274% (inactive) and 3.7% (inactive). Further, the outcome in [7], in assay [8], in assay [14] and in [19] was inactive. Further, the activity change % (negative = inhibition) in assay [9] was 4.53% (inactive) and 17.6% (inactive). The activation in assay [11] was -3.68% (inactive) and 2.1% (inactive); in [15], 0.277% (inactive) and 2.12% (inactive).

For the origin of these results see PubChem BioAssay (NCATS).
